Measured values published in PubChem BioAssay (Tox21).
Unmarked numbers belong to inactive results. Results filed as inconclusive are left out. Entries that show only a call come without a potency. The source made the active and inactive calls. Unless noted, calls come from the whole dose curve.

What was measured:
[1] = qHTS assay to identify small molecule agonists of the sonic hedgehog signaling (Shh) pathway (AID 1259368);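 note: NIH/3T3-derived 3T3Gli1-Luc cells carrying a stable Gli1-driven firefly luciferase reporter; series mostly up to about 92 µM; nearly all actives have a fitted effect of over 15% in size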
Procedure, shortened: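 3T3Gli1-Luc (NIH/3T3 clone, stable Gli1-Luc); 4 hr pre-incubation, then cpd in DMSO 24 hr, 37 C/5% CO2; luciferase reagent 30 min RT; luminescence.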

[2] = qHTS assay to identify small molecule antagonists of the sonic hedgehog signaling (Shh) pathway (AID 1259369); note: nearly all actives have a fitted effect of over 45% in size
Procedure, shortened: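 3T3Gli1-Luc, conditioned-medium-stimulated, 24hr cpd, 37C/5% CO2; Gli1-driven firefly Luc luminescence after 30min RT with luciferase reagent. Cells plated 4hr before cpd.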

[3] = molecular target: Estrogen receptor beta (Homo sapiens) (UniProt Q92731); experiment: qHTS assay to identify small molecule agonists of the estrogen receptor beta (ER-beta) signaling pathway (AID 1259377; active = well fitted activation curve with a large enough effect in the signal ratio in the repeat runs, not every such curve was filed as active; the % refers to the signal ratio)
Sequence of Estrogen receptor beta (Homo sapiens) (Q92731 whole entry, looked up): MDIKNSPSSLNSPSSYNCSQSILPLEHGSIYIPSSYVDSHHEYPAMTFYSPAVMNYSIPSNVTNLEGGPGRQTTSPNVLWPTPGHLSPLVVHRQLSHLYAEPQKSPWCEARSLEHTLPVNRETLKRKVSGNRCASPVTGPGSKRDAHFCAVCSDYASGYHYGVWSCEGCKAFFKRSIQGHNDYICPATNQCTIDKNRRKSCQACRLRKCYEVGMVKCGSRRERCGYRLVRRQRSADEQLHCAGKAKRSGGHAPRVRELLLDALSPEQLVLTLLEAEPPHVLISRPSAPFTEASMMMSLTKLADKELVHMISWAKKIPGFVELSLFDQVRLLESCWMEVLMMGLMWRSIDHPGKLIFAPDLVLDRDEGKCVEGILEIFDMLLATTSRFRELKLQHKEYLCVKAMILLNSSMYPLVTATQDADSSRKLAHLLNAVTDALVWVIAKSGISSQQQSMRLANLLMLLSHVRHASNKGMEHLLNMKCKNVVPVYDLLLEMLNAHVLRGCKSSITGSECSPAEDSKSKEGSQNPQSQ
Procedure, shortened: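 In HEK293T cells bearing a UAS-beta-lactamase reporter under ER-beta control, DMSO-delivered compounds were incubated for 16 hr at 37C. Activity was detected as fluorescence 2 hours after LiveBLAzer B/G FRET substrate addition.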

[4] = molecular target: Estrogen receptor beta (Homo sapiens) (UniProt Q92731); experiment: qHTS assay to identify small molecule antagonists of the estrogen receptor beta (ER-beta) signaling pathway (AID 1259378; active = well fitted inhibition curve with a large enough effect in the signal ratio in the repeat runs, not every such curve was filed as active; the % refers to the signal ratio)
Procedure, shortened: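 ER-beta-UAS-bla HEK293T cells in 2% charcoal-stripped FBS medium treated with compound plus 1nM final 17-beta-estradiol for 16 hr at 37C. Beta-lactamase reporter read by FRET substrate fluorescence after 2 hours at room temperature.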

[5] = qHTS assay to identify small molecule agonists of the estrogen receptor beta (ER-beta) signaling pathway - cell viability counter screen (AID 1259380; active = well fitted curve in the direction sought with a large enough effect in the repeat runs; an effect the other way counts as inactive or inconclusive; note: nearly all actives have a fitted effect of over 30% in size)
Procedure, shortened: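 HEK293T ER-beta-UAS-bla; 2% CS-FBS; 6 hr pre-plate, 16 hr cpd at 37C/5% CO2; LiveBLAzer read first, then CellTiter-Glo 30 min RT, luminescence.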

[6] = molecular target: Androgen receptor (Homo sapiens) (UniProt P10275); experiment: qHTS assay to identify small molecule agonists of the androgen receptor (AR) signaling pathway in the presence of an antagonist (AID 1259381); note: nearly all actives have a fitted effect of over 15% in size
Sequence of Androgen receptor (Homo sapiens) (P10275 whole entry, looked up): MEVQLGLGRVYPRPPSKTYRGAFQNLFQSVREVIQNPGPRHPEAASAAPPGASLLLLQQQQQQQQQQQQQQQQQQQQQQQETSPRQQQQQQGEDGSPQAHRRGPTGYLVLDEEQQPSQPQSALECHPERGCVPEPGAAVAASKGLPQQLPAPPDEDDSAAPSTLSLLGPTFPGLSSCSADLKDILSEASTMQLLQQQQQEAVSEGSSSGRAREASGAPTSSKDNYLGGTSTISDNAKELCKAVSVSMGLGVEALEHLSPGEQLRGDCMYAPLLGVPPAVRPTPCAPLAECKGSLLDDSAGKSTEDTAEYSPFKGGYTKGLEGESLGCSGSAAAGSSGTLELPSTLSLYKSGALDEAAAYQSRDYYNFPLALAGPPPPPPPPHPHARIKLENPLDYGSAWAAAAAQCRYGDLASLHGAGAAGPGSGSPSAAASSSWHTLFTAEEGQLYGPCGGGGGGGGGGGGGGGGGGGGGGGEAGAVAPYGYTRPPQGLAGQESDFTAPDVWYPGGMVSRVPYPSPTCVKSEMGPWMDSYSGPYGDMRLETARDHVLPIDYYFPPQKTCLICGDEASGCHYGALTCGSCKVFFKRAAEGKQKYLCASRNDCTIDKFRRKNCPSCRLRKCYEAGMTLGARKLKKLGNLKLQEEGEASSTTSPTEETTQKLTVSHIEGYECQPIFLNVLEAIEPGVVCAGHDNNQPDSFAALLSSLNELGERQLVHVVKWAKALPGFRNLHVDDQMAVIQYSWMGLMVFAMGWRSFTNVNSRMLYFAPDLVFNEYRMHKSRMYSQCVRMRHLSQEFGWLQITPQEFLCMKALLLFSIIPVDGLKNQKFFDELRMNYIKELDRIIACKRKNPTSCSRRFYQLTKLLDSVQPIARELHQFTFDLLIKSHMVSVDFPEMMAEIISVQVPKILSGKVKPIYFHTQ
Procedure, shortened: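 MDA-kb2 cells, 3,000/well, rested 5hr at 37C/0% CO2 → nilutamide 3.0uM final or buffer → compounds, 15 conc. → 16hr at 37C → ONE-Glo, 30min RT → luminescence.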

[7] = qHTS assay to identify small molecule antagonists of the estrogen receptor beta (ER-beta) signaling pathway - cell viability counter screen (AID 1259382; active = well fitted curve in the direction sought with a large enough effect in the repeat runs; an effect the other way counts as inactive or inconclusive; note: series mostly up to about 92 µM; nearly all actives have a fitted effect of over 55% in size)
Procedure, shortened: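 Cells: ER-beta-UAS-bla HEK293T, 2,000/well, 2% CS-FBS, 6 hr settle. Cpd + E2 (1nM final), 16 hr, 37C/5% CO2. Bla FRET substrate 2 hr RT, then CellTiter-Glo 30 min RT, luminescence.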

[8] = molecular target: Estrogen receptor (Homo sapiens) (UniProt P03372); experiment: qHTS assay to identify small molecule agonists of the estrogen receptor alpha (ER-alpha) signaling pathway in the presence of an antagonist (AID 1259383); note: nearly all actives have a fitted effect of over 15% in size; note: potency is the fitted concentration of half-maximal effect; for activation: top concentration of the series differs between compounds
Sequence of Estrogen receptor (Homo sapiens) (P03372 whole entry, looked up): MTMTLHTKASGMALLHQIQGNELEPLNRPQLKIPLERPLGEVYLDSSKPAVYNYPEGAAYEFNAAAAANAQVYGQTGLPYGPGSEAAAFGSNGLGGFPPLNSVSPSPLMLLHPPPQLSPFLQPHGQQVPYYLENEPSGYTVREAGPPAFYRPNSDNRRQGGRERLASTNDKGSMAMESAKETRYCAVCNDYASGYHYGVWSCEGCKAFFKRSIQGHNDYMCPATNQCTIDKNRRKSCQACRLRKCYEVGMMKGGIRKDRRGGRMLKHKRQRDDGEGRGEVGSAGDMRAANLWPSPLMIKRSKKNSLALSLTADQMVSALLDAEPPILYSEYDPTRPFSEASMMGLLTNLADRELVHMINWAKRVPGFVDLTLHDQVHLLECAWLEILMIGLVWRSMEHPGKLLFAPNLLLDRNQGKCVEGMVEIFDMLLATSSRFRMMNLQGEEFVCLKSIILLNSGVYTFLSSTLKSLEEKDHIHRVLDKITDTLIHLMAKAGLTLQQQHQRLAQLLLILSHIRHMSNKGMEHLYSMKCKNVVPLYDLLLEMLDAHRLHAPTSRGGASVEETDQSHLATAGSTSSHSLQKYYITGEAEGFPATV
Procedure, shortened: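 VM7Luc4E2, endog. ER-alpha + 4×ERE-luc; charcoal-stripped FBS, phenol red-free, 5 d; 24hr plating; +10.0nM ICI-182,780 (final); cpds 15 conc, 22hr, 37C/5% CO2; ONE-Glo luminescence.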

[9] = qHTS assay to identify small molecule agonists or antagonists of the thyroid stimulating hormone receptor (TSHR) signaling pathway - wild type cell line counter screen (AID 1259384)
Procedure, shortened: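 Wild-type Hek293 cells, 800/well, 18 h at 37C, then compound with Ro20-1724 for 30 min RT. cAMP by HTRF (cAMP-d2/anti-cAMP cryptate), 1 h RT, fluorescence read. 15 concentrations, triplicates.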

[10] = molecular target: Thyrotropin receptor (Homo sapiens) (UniProt P16473); experiment: qHTS assay to identify small molecule antagonists of the thyroid stimulating hormone receptor (TSHR) signaling pathway (AID 1259385); note: nearly all actives have a fitted effect of over 20% in size
Sequence of Thyrotropin receptor (Homo sapiens) (P16473 whole entry, looked up): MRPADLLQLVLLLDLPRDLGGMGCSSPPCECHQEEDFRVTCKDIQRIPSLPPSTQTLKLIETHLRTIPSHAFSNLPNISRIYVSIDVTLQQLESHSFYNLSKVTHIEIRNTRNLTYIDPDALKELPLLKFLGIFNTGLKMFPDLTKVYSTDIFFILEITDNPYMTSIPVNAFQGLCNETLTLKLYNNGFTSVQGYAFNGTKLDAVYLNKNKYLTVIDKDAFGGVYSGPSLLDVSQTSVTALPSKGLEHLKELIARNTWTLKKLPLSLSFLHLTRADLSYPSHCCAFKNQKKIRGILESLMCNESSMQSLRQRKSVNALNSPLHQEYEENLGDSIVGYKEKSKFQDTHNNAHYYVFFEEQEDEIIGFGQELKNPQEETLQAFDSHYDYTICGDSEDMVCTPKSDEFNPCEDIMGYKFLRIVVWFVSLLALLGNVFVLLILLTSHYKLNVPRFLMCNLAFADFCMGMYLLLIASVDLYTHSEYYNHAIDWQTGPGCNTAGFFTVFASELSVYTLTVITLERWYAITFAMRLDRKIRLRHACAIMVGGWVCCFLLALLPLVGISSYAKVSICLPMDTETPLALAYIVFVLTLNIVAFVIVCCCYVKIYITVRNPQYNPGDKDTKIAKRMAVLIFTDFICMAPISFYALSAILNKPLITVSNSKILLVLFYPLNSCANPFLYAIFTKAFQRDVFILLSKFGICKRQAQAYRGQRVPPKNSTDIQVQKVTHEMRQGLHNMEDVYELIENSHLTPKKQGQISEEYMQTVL
Procedure, shortened: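 TSHR-HEK293 cells (800/well) plated 18 h, then compounds with Ro20-1724 and TSH at 1.5 ng/mL final, 30 min at room temperature. cAMP quantified by HTRF (cAMP-d2/anti-cAMP-cryptate, 1 h); 15 concentrations in triplicate.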

[11] = qHTS assay to identify small molecule agonists of the estrogen receptor alpha (ER-alpha) signaling pathway in the presence of an antagonist - cell viability counter screen (AID 1259386; active = well fitted curve in the direction sought with a large enough effect in the repeat runs; an effect the other way counts as inactive or inconclusive;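 note: series mostly up to about 92 µM; cells exposed to compounds for 22 h at 37 °C before the viability read; nearly all actives have a fitted effect of over 30% in size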)
Procedure, shortened: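 VM7Luc4E2, stripped-serum pre-culture 5 d; 24hr plating; +ICI-182,780 10.0nM final; cpds 15 conc, 22hr, 37C/5% CO2; CellTiter-Fluor added at 21hr, fluorescence 1hr later.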

[12] = molecular target: Progesterone receptor (Homo sapiens) (UniProt P06401); experiment: qHTS assay to identify small molecule agonists of the progesterone receptor (PR) signaling pathway (AID 1346784); note: nearly all actives have a fitted effect of over 30% in size; note: potency is the fitted concentration of half-maximal effect
Sequence of Progesterone receptor (Homo sapiens) (P06401 whole entry, looked up): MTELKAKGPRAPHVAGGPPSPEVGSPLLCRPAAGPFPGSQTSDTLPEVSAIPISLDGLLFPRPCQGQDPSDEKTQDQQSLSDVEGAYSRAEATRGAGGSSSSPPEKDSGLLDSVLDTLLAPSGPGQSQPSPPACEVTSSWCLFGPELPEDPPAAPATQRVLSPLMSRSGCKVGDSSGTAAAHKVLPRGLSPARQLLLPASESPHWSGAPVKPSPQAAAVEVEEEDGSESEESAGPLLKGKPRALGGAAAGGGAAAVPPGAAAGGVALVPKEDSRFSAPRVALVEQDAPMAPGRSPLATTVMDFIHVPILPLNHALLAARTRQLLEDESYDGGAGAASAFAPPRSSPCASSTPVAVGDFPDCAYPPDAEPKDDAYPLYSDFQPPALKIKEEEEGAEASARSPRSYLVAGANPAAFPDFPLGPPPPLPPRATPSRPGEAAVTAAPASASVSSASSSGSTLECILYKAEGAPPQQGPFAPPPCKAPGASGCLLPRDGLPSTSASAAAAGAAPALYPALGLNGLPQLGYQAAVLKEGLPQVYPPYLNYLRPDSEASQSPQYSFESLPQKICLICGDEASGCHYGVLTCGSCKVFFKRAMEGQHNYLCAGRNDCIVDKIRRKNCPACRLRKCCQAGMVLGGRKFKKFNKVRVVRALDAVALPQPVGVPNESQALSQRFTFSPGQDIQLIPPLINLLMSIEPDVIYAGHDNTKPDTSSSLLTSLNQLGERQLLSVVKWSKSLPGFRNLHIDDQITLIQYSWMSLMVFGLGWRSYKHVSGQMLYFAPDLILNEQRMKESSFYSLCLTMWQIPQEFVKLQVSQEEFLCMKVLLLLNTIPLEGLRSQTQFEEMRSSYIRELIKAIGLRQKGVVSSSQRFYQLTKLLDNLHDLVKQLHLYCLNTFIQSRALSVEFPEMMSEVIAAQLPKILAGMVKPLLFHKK
Procedure, shortened: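 Using charcoal-stripped serum (2%) to limit endogenous steroids, PR-UAS-bla HEK 293T cells received compounds for 16 hr at 37C after 6 hr plating; beta-lactamase FRET fluorescence was recorded following 2 hr substrate loading at room temperature.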

[13] = qHTS assay to identify small molecule antagonists of the progesterone receptor (PR) signaling pathway - cell viability counter screen (AID 1346798; active = well fitted curve in the direction sought with a large enough effect in the repeat runs; an effect the other way counts as inactive or inconclusive; note: series mostly up to about 92 µM; nearly all actives have a fitted effect of over 50% in size)
Procedure, shortened: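 ATP content as viability readout: CellTiter-Glo luminescence, 30 min room temperature, in PR-UAS-bla HEK293T cells after 16 hr compound/R5020 treatment at 37C and 5% CO2.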

[14] = qHTS assay to identify small molecule agonists of the progesterone receptor (PR) signaling pathway - cell viability counter screen (AID 1346799); note: nearly all actives have a fitted effect of over 45% in size
Procedure, shortened: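 Cytotoxicity in PR-bla HEK293T cells: 16 h compound, 37C; CellTiter-Glo added post-FRET read; luminescence after 30 min RT.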

[15] = qHTS assay to identify small molecule antagonists of the TGF-beta/Smad signaling pathway - cell viability counter screen (AID 1346824; active = well fitted curve in the direction sought with a large enough effect in the repeat runs; an effect the other way counts as inactive or inconclusive; note: nearly all actives have a fitted effect of over 50% in size)
Procedure, shortened: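 SBE-bla HEK 293T cells, incubated overnight, then compound plus 0.25 ng/mL TGF-beta1 (stock added) for 5 hr at 37 C. Viability was read in the same wells by CellTiter-Glo luminescence after 30 min at room temperature.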

[16] = qHTS assay to identify small molecule agonists of the TGF-beta/Smad signaling pathway (AID 1346859; active = well fitted activation curve with a large enough effect in the signal ratio in the repeat runs, not every such curve was filed as active; the % refers to the signal ratio; note: series mostly up to about 77 µM)
Procedure, shortened: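 Stable Smad binding element-beta-lactamase HEK 293T cells; 5 hr compound exposure at 37 C under 5% CO2; 2 hr room-temperature substrate step; fluorescence excited at 405 nm, collected at 460 nm and 530 nm.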

[17] = qHTS assay to identify small molecule agonists of the androgen receptor (AR) signaling pathway in the presence of an antagonist - cell viability counter screen (AID 1259379; active = well fitted curve in the direction sought with a large enough effect in the repeat runs; an effect the other way counts as inactive or inconclusive;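 note: MDA-kb2 human breast cancer cells carrying an MMTV luciferase reporter; series mostly up to about 92 µM; nearly all actives have a fitted effect of over 25% in size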)
Procedure, shortened: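 Cells: MDA-kb2 (MMTV-luc, AR and GR elements), 3,000/well, 5 hr settle. Added: nilutamide 3.0uM final, then compounds (15 conc.). Incubation: 16 hr, 37C, no CO2. Read-out: CellTiter-Fluor, 1 hr, fluorescence.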

[18] = molecular target: Progesterone receptor (Homo sapiens) (UniProt P06401); experiment: qHTS assay to identify small molecule antagonists of the progesterone receptor (PR) signaling pathway (AID 1346795; active = well fitted inhibition curve with a large enough effect in the signal ratio in the repeat runs, not every such curve was filed as active; the % refers to the signal ratio)
Procedure, shortened: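 Inhibition of R5020-induced (1 nM final) beta-lactamase reporter signal in PR-UAS-bla HEK293T cells was scored by FRET fluorescence after overnight (16 hr) compound treatment.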

[19] = molecular target: Thyrotropin-releasing hormone receptor (Homo sapiens) (UniProt P34981); experiment: qHTS assay to identify small molecule antagonists of the thyrotropin-releasing hormone receptor (TRHR) signaling pathway (AID 1346877; active = well fitted inhibition curve with a large enough effect in the repeat runs, not every such curve was filed as active; note: series mostly up to about 51 µM)
Sequence of Thyrotropin-releasing hormone receptor (Homo sapiens) (P34981 whole entry, looked up): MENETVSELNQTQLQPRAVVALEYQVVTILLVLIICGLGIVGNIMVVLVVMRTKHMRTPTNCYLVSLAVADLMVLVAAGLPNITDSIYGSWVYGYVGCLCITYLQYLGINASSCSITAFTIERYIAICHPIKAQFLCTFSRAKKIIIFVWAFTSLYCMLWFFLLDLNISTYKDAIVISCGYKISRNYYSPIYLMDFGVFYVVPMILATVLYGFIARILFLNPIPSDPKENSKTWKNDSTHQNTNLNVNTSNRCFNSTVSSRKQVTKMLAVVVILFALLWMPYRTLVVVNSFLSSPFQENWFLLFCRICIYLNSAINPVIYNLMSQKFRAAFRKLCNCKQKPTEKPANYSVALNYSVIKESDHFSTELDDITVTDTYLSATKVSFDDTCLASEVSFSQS
Procedure, shortened: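 Intracellular calcium fluorescence, read kinetically every second over 3 min, reports TRH-evoked signalling in HEK293 cells carrying TRHR. Test compounds were added 5 min ahead of a 1 nM TRH challenge.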

[20] = qHTS assay to identify small molecule agonists of the TGF-beta/Smad signaling pathway - cell viability counter screen (AID 1346829; active = well fitted curve in the direction sought with a large enough effect in the repeat runs; an effect the other way counts as inactive or inconclusive; note: top concentration of the series differs between compounds; nearly all actives have a fitted effect of over 45% in size)
Procedure, shortened: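 In parallel with the Smad reporter read, viability of HEK 293T cells stably carrying SBE-bla is quantified by ATP luminescence following 5 hr compound treatment.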

Row | Structure (SMILES) | Potency [1] | Potency [2] | outcome [3] | Potency [4] | Potency [5] | Potency [6] | outcome [7] | Potency [8] | outcome [9] | Potency [10] | Potency [11] | Potency [12] | Potency [13] | Potency [14] | outcome [15] | outcome [16] | Potency [17] | Potency [18] | outcome [19] | outcome [20]
1 | Cc1ccsc1C(=CCCN1CCC[C@@H](C(=O)O)C1)c1sccc1C | inactive | inactive | inactive | inactive | inactive | inactive | inactive | inactive | inactive | inactive | inactive | inactive | inactive | inactive | inactive | inactive |  |  |  | 
2 | OC[C@H]1O[C@@H](O[C@H]2[C@H](O)[C@@H](O)[C@H](O)O[C@@H]2CO)[C@H](O)[C@@H](O)[C@H]1O | inactive | inactive | inactive | inactive |  | inactive | inactive | inactive | inactive | inactive | inactive | inactive | inactive | inactive | inactive | inactive | inactive | inactive | inactive | 
3 | O=C(CC(=O)C(F)(F)F)c1ccccc1 | inactive | inactive | inactive |  |  |  | inactive | 9.83 µM (active) | inactive |  | inactive | 8.76 µM (active) | inactive | inactive | inactive | inactive | inactive | inactive |  | inactive
